HPGD inh = inhibitors of human 15-hydroxyprostaglandin dehydrogenase (HPGD); P15428; purified HPGD, NADH fluorescence kinetic, PGE2 substrate; Potency, µM, usual class: inhibitors; 150,000 compounds, 4.3% hits; AID 894; active = well fitted inhibition curve with a large enough effect, not every such curve was filed as active; inconclusive = small, poorly fitted or top-dose-only effect, or another doubt; inactive = no such curve, though single readings can be large or run the other way
Target sequence (P15428 whole entry, looked up): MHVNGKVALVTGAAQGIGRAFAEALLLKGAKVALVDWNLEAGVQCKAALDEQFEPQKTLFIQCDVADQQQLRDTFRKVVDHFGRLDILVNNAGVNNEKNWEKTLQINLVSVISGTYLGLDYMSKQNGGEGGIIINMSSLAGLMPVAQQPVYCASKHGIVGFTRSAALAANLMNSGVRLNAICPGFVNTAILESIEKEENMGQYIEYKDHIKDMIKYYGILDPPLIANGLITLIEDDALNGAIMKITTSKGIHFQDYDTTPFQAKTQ
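20 nM HPGD preincubated 15 min at room temperature with compound in 50 mM Tris-HCl pH 8, 0.01% Tween 20. Started with 1 mM NAD+ and 30 uM prostaglandin E2; NADH fluorescence (360/450 nm) read 5 times over 30-s intervals, last minus first.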
ALDH1A1 inh = ALDH1A1 (human) enzyme inhibition. P00352. Potency, µM (top dose mostly 75.3 µM), most hits filed as inhibitors. AID 1030. Purified ALDH1A1, NADH fluorescence, propionaldehyde substrate. 220,000 compounds, 7.3% hits; active = well fitted inhibition curve with a large enough effect, not every such curve was filed as active; inconclusive = small, poorly fitted or top-dose-only effect, or another doubt; inactive = no such curve, though single readings can be large or run the other way
12-hLO inh = blocks human 12-lipoxygenase activity | Potency, µM (doses to about 57.1 µM), hits mostly inhibitors | purified 12-hLO, xylenol orange hydroperoxide absorbance | AID 1452 | P18054 | 150,000 compounds, 0.12% hits; also: nearly all actives have a fitted effect of over 55% in size
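Lipoxygenase turnover measured by absorbance at 573 and 405 nm after Fe-XO development. Human 12hLO 150 nM, arachidonate 40 uM, pH 7.0 Hepes buffer with detergent; 15 min compound preincubation, 30 min reaction.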
aGal spleen mod = alpha-galactosidase A (human) modulation; Potency, µM (top dose mostly 80 µM), hits mostly inhibitors; 240,000 compounds, 0.008% hits; human spleen homogenate, 4MU-alpha-Gal fluorescence, 40 min; P06280; AID 2107
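Human spleen homogenate (1 ug) was the enzyme source, with 4-methylumbelliferyl-alpha-D-galactopyranoside (1 mM final) in pH 5.0 citrate buffer with 0.01% Tween-20. Compounds were titrated; after 40 min at 37C, NaOH/glycine stop, 4-MU fluorescence read; AC50 from Hill fits.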
GLA inh pH 4.5 = alpha-galactosidase A (human) inhibition, pH 4.5 | purified enzyme, 4-MU-alpha-Gal fluorescence, pH 4.5 | activity change, negative = inhibition, % at 105 µM | 230,000 tested, under 10 active | AID 1467 | P06280
Target sequence (P06280 whole entry, looked up): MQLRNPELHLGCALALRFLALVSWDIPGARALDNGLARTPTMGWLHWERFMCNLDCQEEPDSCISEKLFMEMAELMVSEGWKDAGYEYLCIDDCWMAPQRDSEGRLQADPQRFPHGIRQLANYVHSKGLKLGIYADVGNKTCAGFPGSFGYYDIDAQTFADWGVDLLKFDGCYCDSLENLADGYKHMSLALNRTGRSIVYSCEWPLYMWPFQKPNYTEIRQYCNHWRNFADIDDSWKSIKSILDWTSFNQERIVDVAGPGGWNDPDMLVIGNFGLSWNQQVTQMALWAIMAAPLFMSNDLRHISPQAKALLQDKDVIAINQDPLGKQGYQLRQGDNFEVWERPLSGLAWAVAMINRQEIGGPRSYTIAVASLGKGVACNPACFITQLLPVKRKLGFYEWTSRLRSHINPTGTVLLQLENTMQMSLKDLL
PNC inhibitor = inhibitors of perinucleolar compartment assembly | PC3M PTB-GFP, PNC prevalence imaging, 16 h; active compounds read low | activity change (PNC), negative = inhibition, % at 10 µM | 140,000 compounds, 3.1% hits;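 active = readout at or below -70, meaning at least 70% loss of cells showing the perinucleolar compartment, a nuclear body marking cancer cells; inconclusive = readout between -30 and a set limit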
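Compounds are pinned in duplicate onto adhered PC3M cells stably expressing GFP-tagged PTB and incubated 16 h at 37 C. Cells are then fixed, nuclei stained with Hoechst, and PNC-positive cells counted.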
Numbers stand for hits; 0 = inactive; ? = inconclusive; - = not tested or not shown; ! = repeats disagree; [ ] = remark or other dose. An excerpt weighted towards active compounds, which were near 10% of everything screened. Unless noted, calls follow the shape of the dose curve; as a rule, active = well fitted curve in the direction sought with a large enough effect; inconclusive = small, poorly fitted or top-dose-only effect, or another doubt; inactive = no such curve, though single readings can be large; an effect the other way counts as inactive or inconclusive.

SMILES	HPGD inh	ALDH1A1 inh	12-hLO inh	aGal spleen mod	GLA inh pH 4.5	PNC inhibitor
O=c1oc2ccccc2c(O)c1/C=N/c1nc(-c2ccc(O)c(O)c2)cs1	0	3.5µM	0[11.4 µM]	-	-	-
O=C(N/N=C/c1ccc(F)cc1)c1ccccc1	-	0	-	0	0[21.1 µM]	-
O=C(Nc1nccs1)c1sc2ccccc2c1Cl	13µM	0	0	0	0	0
Nc1nc(NCc2ccco2)nc(NC2CCCCC2)c1[N+](=O)[O-]	-	-	-	0	0	-
CC(C)C[C@H](NC(=O)[C@H](CCCCN)NC(=O)[C@H](CCCNC(=N)N)NC(=O)[C@H](C)NC(=O)[C@H](CO)NC(=O)[C@H](CCCCN)NC(=O)[C@H](CCCNC(=N)N)NC(=O)[C@H](C)NC(=O)CNC(=O)[C@@H](NC(=O)[C@H](Cc1ccccc1)NC(=O)CNC(=O)CNC(=O)[C@@H](N)Cc1ccccc1)[C@H](C)O)C(=O)N[C@@H](C)C(=O)N[C@@H](CC(N)=O)C(=O)N[C@@H](CCC(N)=O)C(=O)O	-	0	-	0	-	-
CC1(C)CC(=O)C(N=Nc2ccc(C(F)(F)F)cc2[N+](=O)[O-])=C(O)C1	-	3.55µM	-	0	0	-
O=S(=O)(c1c(F)cccc1F)N1CCN(C(=S)NCc2ccc3c(c2)OCO3)CC1	-	3.98µM	-	0	0	-
COC(=O)C(CC(=O)c1ccc(Cl)cc1)c1ccc(C(C)C)cc1 (stereo not drawn)	0	0	0	0	0	0
COc1ccc(S(=O)(=O)N[C@H](C(=O)N2CC[C@@]3(O)CCCC[C@H]3C2)c2ccccc2)cc1	0	12.6µM	0	0	0	0
CCn1c(SCC(=O)NC(=O)NCc2ccco2)nc2sc(C)c(C)c2c1=O	?	8.91µM	0	0	0	0
Cc1ccc(S(=O)(=O)N(CC(=O)N2CCC(C(N)=O)CC2)c2cccc(C(F)(F)F)c2)cc1	0	13µM	0	0	0	0
Cc1ccc(OCCn2cc(/C=N/NC(=O)c3ccncc3)c3ccccc32)cc1	0	0	0	0	0	?
CCOC(=O)C1CCN(C(=O)c2cccc(Cl)c2)CC1	0	0	0	0	0	0
COc1cccc(C(=O)N2CCN(C(=O)c3cccs3)CC2)c1OC	0	22.4µM	0	0	0	0
CN(C)/C=C1\C(=O)N(c2ccc(Cl)cc2)CS1(=O)=O	15.8µM	0	0	0	0	?
COc1cc(C(=O)NCC(c2cccnc2)N2CCN(c3ccc(F)cc3)CC2)cc(OC)c1OC (stereo not drawn)	-	0	-	0	0	-
CCC1OCCC=CC1C (stereo not drawn)	-	0[13.5 µM]	-	0[17.5 µM]	-	-
CC(C)(C)NC(=S)N/N=C/c1c(Cl)cccc1Cl	-	0	-	0	0	-
Cc1ccc2nc3sc(C(=O)N4CCOCC4)c(N)c3cc2c1	25.1µM	0	0	0	0	0
CC(C)CCNC(=O)C1(c2cccs2)CCOCC1	-	0	-	0	0	-
COC(=O)C1=C(C)N(CCc2ccc(OC)c(OC)c2)C(=O)C1	0	?	0	0	0	0
C=CCc1cccc(/C=N/NC(=O)CN2CCN(Cc3ccccc3)CC2)c1O	-	-	-	0	-	-
CN=C(Nc1ccc(C(=O)OC)cc1)SC1CC(=O)N(c2ccccc2F)C1=O (stereo not drawn)	0	0	0	0	0	-108.4
COc1cccc(-c2nccc(NCCc3c[nH]c4ccc(OC)cc34)n2)c1	-	0	-	?	-	-
Cc1cccc(N=C2NC(=O)/C(=C/C=C/c3ccco3)S2)c1C	7.94µM	2.82µM	?	0	0	0
SMILES	HPGD inh	ALDH1A1 inh	12-hLO inh	aGal spleen mod	GLA inh pH 4.5	PNC inhibitor
CCc1nc2sc3c(c2c(=O)n1N)CC(C)(C)OC3	0	0	0	0	0	?
COc1ccc(CC(=O)Nc2ccc(-c3noc(-c4cc(OC)c(OC)c(OC)c4)n3)cc2)cc1	?	0	0	0	0	-100.0
COc1ccc(C(=O)c2ccccc2)c(O)c1	16µM!	32µM!	0	0	0	0
Cc1ccc(S(=O)(=O)CCSc2nc(C)cc(C)c2C#N)cc1	0	2µM	0	0	0	0
O=C(Nc1ccccc1)N1CCC2(CCNCC2)CC1	0	0	0	0	-	-
C=CCNC(=O)C(=O)N/N=C/c1cccc(Br)c1	-	0	-	0	0	-
Cn1c(-c2sc3cc(C(F)(F)F)cnc3c2-c2cccnc2)n[nH]c1=S	28µM	?	0	0	0	0
CCN(CC)CC#CC(O)(c1ccccc1)c1ccccc1	-	0	-	0	0	-
CCc1nnc(NC(=O)c2ccc(OC)cc2OC)s1	0	7.9µM	0	0	0	?
CCOC(=O)C1=C(C)N(CCCCCC(=O)O)C(=O)NC1c1ccccc1OC(=O)c1cccs1 (stereo not drawn)	0	0	0	0	0	0
CCOc1ccc(NC(=O)Cn2c(=O)oc3ccccc32)cc1	10µM	0	0	0	0	0
O=C1c2ccccc2C(=O)N1CCc1nc2ccccc2c(=O)n1-c1ccccn1	0	0	0	0	0	?
Cc1cccc(/C=C/C(=O)c2cc(Br)ccc(=O)c2O)c1	0	20µM	?	0	0	0
CC(=O)N1[C@H](C)C=C[C@]1(Cc1ccccc1)C(=O)NCc1ccc(C)o1	14.1µM	?	0	0	0	-
Nc1ccc(C(=O)OCC(=O)N2CCc3ccccc3C2)cc1[N+](=O)[O-]	12.6µM	0	0	0	0	0
COc1ccc(OC)c(NC(=O)NC2(C(F)(F)F)Oc3ccccc3O2)c1	0	7.1µM	0	0	0	0
CC(=O)N/C(=C/c1ccc(OS(=O)(=O)c2ccc(C)cc2)cc1)C(=O)NCCCO	-	2.2µM	-	0	0	-
COc1ccc(C(=O)NC(=S)SCC(=O)O)cc1	-	-	-	0	0	-
COC(=O)[C@H]1C[C@@H]1[C@H](NC(=O)OCc1ccccc1)c1ccccc1	0	?	0	0	0	0
CC(=O)N1CCC(=NNC(=O)CSc2cc(C)c(Br)cc2C)CC1	25.1µM	?	0	0	0	?
Cc1ccc(NC(=O)c2cncc(Br)c2)c(O)c1	-	0	-	0	0	-
Cc1cc(/C=C2/NC(=O)NC2=O)c(C)n1-c1sc2c(c1C#N)CCCC2	18µM	13µM	0	0	0	?
Cc1cccc(CNc2ccnc(-c3ccc(N(C)C)cc3)n2)c1	?	?	?	0	0	-
CO[C@H]1C[C@@H]2CC[C@@H](C)[C@@](O)(O2)C(=O)C(=O)N2CCCC[C@H]2C(=O)OC([C@H](C)C[C@@H]2CC[C@@H](O)[C@H](OC)C2)CC(=O)[C@H](C)/C=C(\C)[C@@H](O)[C@@H](OC)C(=O)[C@H](C)C[C@H](C)/C=C/C=C/C=C/1C (stereo partly drawn)	0	18µM!	0[0.00818 µM]	0	0	-
O=c1c2ncn([C@@H]3O[C@@H]4COP(=O)(O)O[C@H]4[C@H]3O)c2nc2[nH]c(-c3ccccc3)cn12	-	-	-	0	-	-
SMILES	HPGD inh	ALDH1A1 inh	12-hLO inh	aGal spleen mod	GLA inh pH 4.5	PNC inhibitor
Cc1c(Br)ccc(NC(=O)CCN2C(=O)C3C4CCC(C4)C3C2=O)c1C (stereo not drawn)	0	31.6µM	0	0	0	0
O=C(COc1ccc2ccccc2c1)Nc1cccc(C(=O)Nc2ccccc2C(=O)O)c1	?	14.1µM	0	0	0	0
O=C(O)CCC/C=C\C[C@@H]1[C@@H](/C=C/[C@@H](O)COc2cccc(C(F)(F)F)c2)[C@H](O)C[C@@H]1O	0	0	0	0	0	-
O=C1CS/C(=N/N=C/c2c[nH]c3ccccc23)N1	-	-	-	0	0	-
NCCNC(=S)S	3.5µM	3.2µM	0[11.4 µM]	-	-	-
CN(C)c1nc(-c2ccoc2)nc2ccccc12	0	0	0	0	0	-
CCCN(CCC)C[C@@H]1CCCCN1CCNC(=O)N1c2ccccc2C(=O)Nc2cccnc21	0	0	0	0	0	-

Screening results (PubChem)
